Laboratory results from PubChem BioAssay AID492994 (Johns Hopkins Ion Channel Center, 2010).
Results with a measured potency or affinity are listed apart. Active and inactive are the calls of the source.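 Rule for the calls: active = TRPC4 ion channel inhibited over 30% at some tested dose, with a fitted dose response curve; inactive = no inhibition or no dose response curve.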

biological target: Short transient receptor potential channel 4 (Mus musculus) (UniProt Q9QUQ5); assay: potency of mouse TRPC4 calcium flux blockers – cell-based, HEK293 TRPC4/mu-opioid, DAMGO stimulus, Fluo-4, dose response (AID 492994); details: HEK293 TRPC4/mu-opioid cells, Fluo-4 calcium flux, DAMGO-activated; series mostly up to 20 µM
Sequence (Q9QUQ5 whole entry, looked up): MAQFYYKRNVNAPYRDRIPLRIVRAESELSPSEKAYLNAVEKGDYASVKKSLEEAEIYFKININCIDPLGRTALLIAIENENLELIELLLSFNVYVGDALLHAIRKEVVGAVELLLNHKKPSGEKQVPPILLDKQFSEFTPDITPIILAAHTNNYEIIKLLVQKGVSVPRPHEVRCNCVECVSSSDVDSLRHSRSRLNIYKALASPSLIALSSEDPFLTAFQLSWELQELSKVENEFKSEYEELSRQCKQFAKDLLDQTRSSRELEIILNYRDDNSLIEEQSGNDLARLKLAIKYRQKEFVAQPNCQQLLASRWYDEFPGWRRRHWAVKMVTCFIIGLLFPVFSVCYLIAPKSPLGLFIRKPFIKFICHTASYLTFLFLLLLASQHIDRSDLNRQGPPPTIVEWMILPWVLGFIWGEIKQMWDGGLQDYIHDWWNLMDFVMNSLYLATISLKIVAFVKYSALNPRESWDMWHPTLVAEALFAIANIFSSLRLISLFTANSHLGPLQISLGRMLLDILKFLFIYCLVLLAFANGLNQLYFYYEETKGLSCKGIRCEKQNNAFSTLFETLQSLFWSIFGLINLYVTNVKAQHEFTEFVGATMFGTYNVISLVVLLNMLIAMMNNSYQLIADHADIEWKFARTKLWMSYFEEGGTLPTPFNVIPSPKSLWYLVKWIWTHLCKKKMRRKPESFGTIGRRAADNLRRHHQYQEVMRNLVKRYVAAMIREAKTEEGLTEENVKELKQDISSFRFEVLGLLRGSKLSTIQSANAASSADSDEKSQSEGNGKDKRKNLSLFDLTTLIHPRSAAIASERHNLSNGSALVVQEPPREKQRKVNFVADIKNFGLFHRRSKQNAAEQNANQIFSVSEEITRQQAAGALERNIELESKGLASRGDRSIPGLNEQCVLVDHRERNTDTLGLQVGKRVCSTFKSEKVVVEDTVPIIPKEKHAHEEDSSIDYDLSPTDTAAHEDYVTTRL

outcome, inactive:
Cc1ccnc(N2CCCCCC2)c1
Cc1ccnc(N2CCCC2)c1
Cc1ccnc(N2CCCCC2)c1
COc1ccccc1N1CCN(c2cc(C)c3ccccc3n2)CC1
Cc1cc(N2CCCCCC2)nc2c(C)cccc12
CCc1ccc2nc(N3CCCCC3)cc(C)c2c1
Cc1cc(N2CCN(c3ccccc3C#N)CC2)nc2ccccc12
Cc1ccnc(N2CCCCCC2)n1
COc1ccc(N2CCN(c3cc(C)c4ccccc4n3)CC2)cc1
Cc1ccnc(N2CCCCC2)n1
Cc1cc(N2CCN(CC3CCCO3)CC2)nc2ccccc12 (stereo not given)
Cc1ccnc(N2CCCC2)n1
c1ccc(-c2cc(N3CCCCC3)nc3ccccc23)cc1
FC(F)(F)c1cc(N2CCCCCC2)nc2ccccc12
Cc1cc(N(C)CCN(C)C)nc2ccccc12
FC(F)(F)c1cc(N2CCCC2)nc2ccccc12
c1ccc(-c2cc(N3CCCCCC3)nc3ccccc23)cc1
FC(F)(F)c1cc(N2CCCCC2)nc2ccccc12
Cc1cc(N2CCCCC2)nc2c(C)cccc12
c1ccc(-c2cc(N3CCCC3)nc3ccccc23)cc1
